This is a sample that favours compounds with a hit; in the whole collection about 11% have one here.
PNC assembly inh – perinucleolar compartment assembly inhibition. AID 2417. activity change (PNC), negative = inhibition, % at 10 µM. actives 3.1% (n = 140,000). PC3M PTB-GFP, PNC prevalence imaging, 16 h; stronger effect = lower value;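 active = readout at or below -70, meaning at least 70% loss of cells showing the perinucleolar compartment, a nuclear body marking cancer cells; inconclusive = readout between -30 and a set limit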;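 note: plate controls were DMSO wells for no effect and camptothecin positive control wells for full effect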
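Compounds are pinned in duplicate onto adhered PC3M cells stably expressing GFP-tagged PTB and incubated 16 h at 37 C. Cells are then fixed, nuclei stained with Hoechst, and PNC-positive cells counted.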
IMPase inh – IMPase inhibition in cells. inhibition (IP1 accumulation), % at 46.1 µM. CHO-M1 cells, IP1 accumulation, HTRF TR-FRET ratio. 120,000 tested, under 10 active; active = well fitted curve in the direction sought with a large enough effect in the signal ratio, not every such curve was filed as active; inconclusive = small, poorly fitted or top-dose-only effect, or a change in a side signal; inactive = no such curve, though single readings can be large or run the other way; the % refers to the signal ratio;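 note: cells stimulated with carbachol in lithium chloride buffer; plate controls were DMSO basal wells for no effect and reference inhibitor wells for full effect; higher means more IMPase inhibition seen as more IP1 and lower FRET ratio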
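CHO-M1, 2000 cells/well, cultured 16–30 h; cpd up to 46 uM; carbachol (50 uM solution, stimulation buffer w/ 50 mM LiCl, pH 7.4), 30 min 37C; IP-One TR-FRET, 10 min RT; Ex 320/Em 665, 620; Hill-fit AC50.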
ALDH1A1 inh – inhibitors of human aldehyde dehydrogenase 1A1 | P00352 | Purified ALDH1A1, NADH fluorescence, propionaldehyde substrate | Potency, µM (highest dose often 75.3 µM), for inactives: at the highest dose activity, negative = inhibition, hits mostly inhibitors | actives 7.3% (n = 220,000) | AID 1030;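 note: potency is the fitted concentration of half-maximal effect; plate controls were no enzyme wells and a reference inhibitor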
Target sequence (P00352 whole entry, looked up): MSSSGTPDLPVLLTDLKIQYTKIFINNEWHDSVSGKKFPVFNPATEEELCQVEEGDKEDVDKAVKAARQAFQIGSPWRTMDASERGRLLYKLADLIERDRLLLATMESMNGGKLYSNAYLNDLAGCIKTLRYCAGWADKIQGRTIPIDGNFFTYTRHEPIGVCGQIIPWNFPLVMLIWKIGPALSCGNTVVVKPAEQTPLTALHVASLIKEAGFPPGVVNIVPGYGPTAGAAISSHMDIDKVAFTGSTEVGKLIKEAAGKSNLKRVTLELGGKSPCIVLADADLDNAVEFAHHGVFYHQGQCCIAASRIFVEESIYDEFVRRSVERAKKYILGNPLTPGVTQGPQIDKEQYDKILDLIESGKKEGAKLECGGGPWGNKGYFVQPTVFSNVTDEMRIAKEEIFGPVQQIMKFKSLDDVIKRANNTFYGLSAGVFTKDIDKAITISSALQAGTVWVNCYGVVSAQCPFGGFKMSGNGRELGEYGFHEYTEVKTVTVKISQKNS
IMPase Li inh – membrane-permeable IMPase blocker, potentiated with lithium; CHO-M1 cells, IP1 TR-FRET (IP-One), carbachol + lithium; Potency, µM (series often up to 59.4 µM), without a hit: top-dose activity, negative = IMPase inhibition, most hits filed as inhibitors; actives 0.35% (n = 210,000); AID 1457; active = well fitted inhibition curve with a large enough effect; inconclusive = small, poorly fitted or top-dose-only effect; inactive = no such curve, though single readings can be large or run the other way;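 note: IP1 builds up when IMPase is blocked and the TR-FRET signal falls; potency is the fitted concentration of half-maximal effect; plate controls were basal vehicle for no effect and high inhibitor control for full effect; nearly all actives have a fitted effect of over 50% in size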
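CHO cells stably expressing M1 receptor (2000/well) were cultured 16–30 h, then exposed to compounds with a small lithium addition for 30 min at 37C. IP1 was measured by TR-FRET competition; AC50 from Hill fits.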
HPGD block – blocks human HPGD enzyme activity. actives 4.3% (n = 150,000). AID 894. purified HPGD, NADH fluorescence kinetic, PGE2 substrate. Potency, µM, without a hit: at the highest dose activity change, negative = inhibition, hits mostly inhibitors. P15428; note: potency is the fitted concentration of half-maximal effect
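20 nM HPGD preincubated 15 min at room temperature with compound in 50 mM Tris-HCl pH 8, 0.01% Tween 20. Started with 1 mM NAD+ and 30 uM prostaglandin E2; NADH fluorescence (360/450 nm) read 5 times over 30-s intervals, last minus first.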
Numbers without * were called inactive; ! = not active in a repeat; [ ] = remark or other dose. Unless noted, calls come from the whole dose curve; as a rule, active = well fitted inhibition curve with a large enough effect (not every such curve was filed as active); inconclusive = small, poorly fitted or top-dose-only effect, or another doubt; inactive = no such curve, though single readings can be large or run the other way. Unless noted, % is set by controls: 0 for no effect and ±100 for the full control effect.

For C=C(CC)C(=O)c1ccc(OCC(=O)O)c(Cl)c1Cl the results were PNC assembly inh 77, IMPase inh 4[20.6 µM], ALDH1A1 inh 14µM*!, IMPase Li inh -1% and HPGD block -27%.
Screening COC(=O)[C@H]1O[C@@H](c2cc(OC)c(C)c(OC)c2OCc2ccccc2)[C@H](C)[C@H]2O[C@@]12C returned ALDH1A1 inh -3%, IMPase Li inh 15% and HPGD block -3%.
For CCOC(=O)c1c(NC(=O)CSc2nncs2)sc(C)c1C the results were PNC assembly inh -1, IMPase inh 6, ALDH1A1 inh -8%, IMPase Li inh -8%[38.3 µM] and HPGD block 0%.
Screening COc1ccc(NS(=O)(=O)c2ccc(C)c(NC(=O)c3ccc(C)c(S(=O)(=O)N4CCOCC4)c3)c2)cc1 returned PNC assembly inh inconclusive, ALDH1A1 inh 11%, IMPase Li inh -1% and HPGD block -10%.
Screening Cc1ccc(S(=O)(=O)N2CCC(C(=O)NNC(=O)c3ccc(F)cc3)CC2)cc1 returned ALDH1A1 inh 2% and IMPase Li inh -6%.
`CCc1sc(C(=O)Nc2cccc(C(C)=O)c2)cc1C` gave PNC assembly inh -17, IMPase inh -8, ALDH1A1 inh -8%, IMPase Li inh -7% and HPGD block -1%.
Screening CN(C)S(=O)(=O)c1cccc(NC(=S)N/N=C/C(c2ccccc2)c2ccccc2)c1 returned PNC assembly inh 9, ALDH1A1 inh 10µM*, IMPase Li inh 0% and HPGD block 18µM*.
For CCCC1CC(=O)OC1(C)C(=O)CSc1n[nH]c(-c2ccccc2)n1 (stereo not given) the results were PNC assembly inh 36, IMPase inh 13, ALDH1A1 inh 13µM*, IMPase Li inh -4%[38.3 µM] and HPGD block -19%.
For CC(C)=CCC/C(C)=C/CO/N=C1/C[C@@H](O)[C@@H](O)[C@@H]2[C@@H]3C(=O)N(Cc4ccc5c(c4)OCO5)C(=O)[C@H]3CC[C@@H]12 the results were ALDH1A1 inh -5%[13.5 µM].
For O=C(NC(Cc1c[nH]c2ccccc12)c1nnc2n1CCCCC2)c1ccccc1Cl (stereo not given) the results were PNC assembly inh 21, IMPase inh -1, ALDH1A1 inh -3%, IMPase Li inh -6%[38.3 µM] and HPGD block 25µM*.
For CN(C)c1ccc(N2C(=O)CC(Sc3ccccc3C(=O)O)C2=O)cc1 (stereo not given) the results were PNC assembly inh 15, ALDH1A1 inh 1.3µM*, IMPase Li inh -1% and HPGD block -10%.
For CCc1ccc(NC(=O)/C(C#N)=C/c2cn(CC(=O)O)c3ccccc23)cc1 the results were ALDH1A1 inh 2% and IMPase Li inh 5%.
For Cc1ccccc1NC(=O)c1c(NC(=O)Cc2ccccc2)sc2c1CCC2 the results were IMPase inh -2.
`O=C(O)CC1NC(=O)N(C2CCCCC2)C1=O` (stereo not given) gave ALDH1A1 inh 13% and IMPase Li inh -1%.
`CCOC(=O)c1ccc(NC(=O)Cn2nnc(-c3ccc(F)cc3)n2)cc1` gave PNC assembly inh 19, IMPase inh 2, ALDH1A1 inh 1%, IMPase Li inh 0%[38.3 µM] and HPGD block 0%.
`CC(C)(C)Sc1ccc(/C=N/O)cc1[N+](=O)[O-]` gave ALDH1A1 inh 22µM* and IMPase Li inh 12%.
COc1ccc(C(c2c(C)[nH]n(C(N)=S)c2=O)C(C#N)C#N)cc1 (stereo not given) was read as PNC assembly inh inconclusive, IMPase inh 17, ALDH1A1 inh 13µM*, IMPase Li inh 13% and HPGD block 32µM*.
Screening CCOC(=O)N1CCN(c2c(-c3ccc(C)cc3)c(=O)c2=O)CC1 returned PNC assembly inh -100*, IMPase inh -9, ALDH1A1 inh 4%, IMPase Li inh 6% and HPGD block -10%.
For CC(=O)Oc1ccc2oc(C)c(C(=O)N3CCOCC3)c2c1 the results were PNC assembly inh -20, IMPase inh -2, ALDH1A1 inh -3%, IMPase Li inh -16%[38.3 µM] and HPGD block -5%.
Cc1csc(SCC(=O)NCc2cccc(Cl)c2)n1 was read as ALDH1A1 inh inconclusive and IMPase Li inh 11%.
CCOc1ccccc1NC(=S)NNS(=O)(=O)c1c(C)cc(C)cc1C was read as PNC assembly inh 18, ALDH1A1 inh 1%, IMPase Li inh 3% and HPGD block -16%.
C[C@@H](C[N+](C)(C)C)OC(N)=O was read as IMPase inh -11[20.6 µM], ALDH1A1 inh -13%[20.9 µM], IMPase Li inh -6% and HPGD block 0%.
For OCc1nc2ccccc2n1CC(O)Cn1ccc2ccccc21 (stereo not given) the results were PNC assembly inh 18, IMPase inh 9, ALDH1A1 inh 22µM*, IMPase Li inh 24%[38.3 µM] and HPGD block -18%.
For O=C(COC(=O)C1=Cc2ccccc2OC1)NC1CCCC1 the results were PNC assembly inh -83*, IMPase inh 3[1.84 µM], ALDH1A1 inh 9%, IMPase Li inh 16%[38.3 µM] and HPGD block -23%.
For CCO[Si](CCCN)(OCC)OCC the results were ALDH1A1 inh 4%, IMPase Li inh 11% and HPGD block -11%.
`Cc1cccc(Oc2nc3ccccn3c(=O)c2/C=C(\C#N)C(=O)NC2CCS(=O)(=O)C2)c1` (stereo not given) gave PNC assembly inh -104*, ALDH1A1 inh inconclusive, IMPase Li inh 0% and HPGD block -12%.
CC(=O)[C@@]1(O)CC[C@H]2C3CCC4=CC(=O)CC[C@]4(C)C3CC[C@@]21C (stereo not given in full) was read as ALDH1A1 inh 3%, IMPase Li inh 8% and HPGD block -13%.
For CC(=O)OC1CC2C(C)(C)C(O)C=C[C@@]2(C)C2CC[C@@]3(C)C(c4ccoc4)OC(=O)C4OC43[C@]12C (stereo not given in full) the results were ALDH1A1 inh -3%, IMPase Li inh -5% and HPGD block -1%.
C#CCCCO/N=C1/C[C@@H](O)[C@@H](O)[C@@H]2[C@@H]3C(=O)N(C[C@@H]4CCCO4)C(=O)[C@H]3CC[C@H]12 was read as ALDH1A1 inh 2%[13.5 µM].
For Cc1c(F)cccc1NC(=O)CCCCCC1NC(=O)NC1C (stereo not given) the results were ALDH1A1 inh 4% and IMPase Li inh -13%.
For Nc1nc(-c2ccccc2)cc(N2CCCCC2)n1 the results were PNC assembly inh -106*, IMPase inh -5, ALDH1A1 inh 5%, IMPase Li inh -3%[38.3 µM] and HPGD block -6%.
O=C(c1ccc(-n2cnnn2)cc1)N1CCCCC1 was read as PNC assembly inh 35, IMPase inh 0, ALDH1A1 inh inconclusive, IMPase Li inh 5% and HPGD block 16µM*.
Screening COCCn1nnnc1SCC(=O)Nc1ccc2c(c1)OCO2 returned ALDH1A1 inh 20µM* and IMPase Li inh -2%.
`O=C(COC(=O)c1cccc(S(=O)(=O)N2CCOCC2)c1)Nc1ccc2c(c1)OCO2` gave PNC assembly inh -100*, IMPase inh -5, ALDH1A1 inh -8%, IMPase Li inh -8%[38.3 µM] and HPGD block -5%.
COc1ccc(CNc2ccnc(-c3c(C)noc3C)n2)c(OC)c1 was read as ALDH1A1 inh -12% and IMPase Li inh -2%.
Screening c1ccc2c(c1)[nH]c1c(N3CCOCC3)ncnc12 returned PNC assembly inh -119*, IMPase inh 2, ALDH1A1 inh inconclusive, IMPase Li inh 1% and HPGD block -14%.

Bioassay records as filed in PubChem.
